Laboratory results: PubChem BioAssay
Activity calls are given as the source filed them. Cut-off read from the data, not from the text of the source: active = nuclear beta-catenin stimulation mostly above about 4.2% (no sharp cut-off); inactive = mostly below about 10%.

Assay: Wnt pathway potentiators raising nuclear beta-catenin – imaging, WNT3A-conditioned medium, mouse C2C12, NPC library, primary screen (AID 1117326); note: reference of the scale not given here
Conditions: at 10 µM, stronger effect = higher value

SMILES | nuclear beta-catenin stimulation
CCOC(=O)N1CCC(Nc2ccc(Cl)cc2N)CC1 | 5.3% (inactive)
OCCCc1ccccc1 | 1.8% (inactive)
CC[C@@H]([C@H](C)O)n1ncn(-c2ccc(N3CCN(c4ccc(OC[C@@H]5CO[C@@](Cn6cncn6)(c6ccc(F)cc6F)C5)cc4)CC3)cc2)c1=O | 51.6% (active)
Nc1ncnc2c1ncn2Cc1c(F)cccc1Cl | -0.7% (inactive)
Cc1nc2n(c(=O)c1CCN1CCC(C(=O)c3ccc(F)cc3)CC1)CCS2 | 0.2% (inactive)
COC(=O)c1cc(Cl)c(NC(C)=O)cc1OC | 1.9% (inactive)
CC(C(=O)O)c1ccc(/C=C2\CCCCC2=O)cc1 (stereo not drawn) | 0% (inactive)
Cn1c(O)c(N=NC(N)=S)c2ccccc21 | 2.5% (inactive)
OC[C@H]1O[C@@H](n2cnc3c(=S)nc[nH]c32)[C@H](O)[C@@H]1O | -2.5% (inactive)
CCOC(=O)CN1CCCC1=O | 1.9% (inactive)
COC(=O)/C=C(/C)N | 0.7% (inactive)
CCCN(CCc1cccs1)[C@H]1CCc2c(O)cccc2C1 | 0.6% (inactive)
CCCCCCCC/C=C\CCCCCCCCN | -3.5% (inactive)
COc1ccc(S(=O)(=O)N2c3ccc(Cl)cc3[C@@](O)(c3ccccc3Cl)[C@H]2C(=O)N2CCC[C@@H]2C(N)=O)cc1OC | 0.6% (inactive)
C/C(=N/NC(=O)c1ccncc1)C(=O)O | -0.8% (inactive)
O=C(O)Cc1ccc(CCNS(=O)(=O)c2ccc(Cl)cc2)cc1 | 0% (inactive)
CCOC(CN1CCN(CC(C)C(=O)c2ccccc2)CC1)c1ccccc1 (stereo not drawn) | 2.2% (inactive)
C[C@@H]1CCN(C(=O)[C@H](CCCN=C(N)N)NS(=O)(=O)c2cccc3c2NC[C@H](C)C3)[C@@H](C(=O)O)C1 | 0.3% (inactive)
Nc1cc(C(F)(F)F)ccc1S | 0% (inactive)
c1ccc(C(O[C@H]2CCCN(CCc3ccc4c(c3)OCO4)C2)c2ccccc2)cc1 | 0.9% (inactive)

SMILES | nuclear beta-catenin stimulation
CCN(CC)CCOc1ccccc1C(=O)CCc1ccccc1 | -0.8% (inactive)
CCOCCOC(=O)/C=C/c1ccc(OC)cc1 | 1.4% (inactive)
CC1(C)S[C@@H]2[C@H](NC(=O)Cc3ccccc3)C(=O)N2[C@H]1C(=O)O (tested in a mixture with another compound) | 0.8% (inactive)
Cc1cnc(NS(=O)(=O)c2ccc(N)cc2)nc1 | 1.1% (inactive)
CC(C)[C@H](N)C(=O)O | -0.1% (inactive)
CCOC(=O)c1c(N)sc2c1CCN(Cc1ccccc1)C2 | 0.4% (inactive)
CC1(C)CO[C@@H](CC(=O)O)CN1 | -0.7% (inactive)
O=Cc1ccccc1C=O | -0.8% (inactive)
COc1cc2c(cc1OC)C(C(C(=O)N(CCc1ccc(OC)c(OC)c1OC)CCc1ccc(OC)c(OC)c1OC)c1ccccc1)=NCC2 (stereo not drawn) | 4.4% (inactive)
CC(=O)N1CCN(c2ccc(O)cc2)CC1 | 1.7% (inactive)
C[C@H]1O[C@@H](O[C@H]2CC[C@@]3(C)[C@H](CC[C@@H]4[C@@H]3C[C@@H](O)[C@]3(C)[C@@H](C5=CC(=O)OC5)CC[C@]43O)C2)C[C@H](O)[C@@H]1O[C@H]1C[C@H](O)[C@H](O[C@H]2C[C@H](O)[C@H](O[C@@H]3O[C@H](CO)[C@@H](O)[C@H](O)[C@H]3O)[C@@H](C)O2)[C@@H](C)O1 | -1% (inactive)
Cc1ncc(C[n+]2csc(CCOP(=O)(O)O)c2C)c(N)n1 | 0.8% (inactive)
CC(C)(Cc1c[nH]c2ccccc12)NCC(O)COc1ccccc1C#N (stereo not drawn) | 0.2% (inactive)
CCC(C(=O)NC(=O)NC(C)=O)c1ccccc1 (stereo not drawn) | 0.9% (inactive)
CCCCCOc1ccc(C2SC(=O)NC2=O)cc1OCC (stereo not drawn) | -0.1% (inactive)
Cc1cc(N)c2cc(NC(=O)Nc3ccc4nc(C)cc(N)c4c3)ccc2n1 | 2.4% (inactive)
CC(C)NCCCC1(C(N)=O)c2ccccc2-c2ccccc21 | 3.9% (inactive)
CC(=O)c1ccc(OCC(=O)N2CCCCC2)cc1 | 1.1% (inactive)
C[C@H](CCC(=O)O)[C@H]1CC[C@H]2[C@H]3[C@@H](CC[C@]12C)[C@@]1(C)CC[C@@H](O)C[C@H]1C[C@@H]3O | -1.6% (inactive)

Same assay, conditions: stimulation, at 2 µM, stronger effect = higher value

SMILES | nuclear beta-catenin stimulation [%]
CCOC(=O)N1CCC(Nc2ccc(Cl)cc2N)CC1 | 4.4
OCCCc1ccccc1 | 4.5
CC[C@@H]([C@H](C)O)n1ncn(-c2ccc(N3CCN(c4ccc(OC[C@@H]5CO[C@@](Cn6cncn6)(c6ccc(F)cc6F)C5)cc4)CC3)cc2)c1=O | 8.2
Nc1ncnc2c1ncn2Cc1c(F)cccc1Cl | -2.1
Cc1nc2n(c(=O)c1CCN1CCC(C(=O)c3ccc(F)cc3)CC1)CCS2 | -0.8
COC(=O)c1cc(Cl)c(NC(C)=O)cc1OC | 0.7
CC(C(=O)O)c1ccc(/C=C2\CCCCC2=O)cc1 (stereo not drawn) | -1.5
Cn1c(O)c(N=NC(N)=S)c2ccccc21 | 3.1
OC[C@H]1O[C@@H](n2cnc3c(=S)nc[nH]c32)[C@H](O)[C@@H]1O | -0.2
CCOC(=O)CN1CCCC1=O | 21
COC(=O)/C=C(/C)N | 2.2
CCCN(CCc1cccs1)[C@H]1CCc2c(O)cccc2C1 | -2.2
CCCCCCCC/C=C\CCCCCCCCN | 2.6
COc1ccc(S(=O)(=O)N2c3ccc(Cl)cc3[C@@](O)(c3ccccc3Cl)[C@H]2C(=O)N2CCC[C@@H]2C(N)=O)cc1OC | -0.8
C/C(=N/NC(=O)c1ccncc1)C(=O)O | -0.3
O=C(O)Cc1ccc(CCNS(=O)(=O)c2ccc(Cl)cc2)cc1 | 0.1
CCOC(CN1CCN(CC(C)C(=O)c2ccccc2)CC1)c1ccccc1 (stereo not drawn) | -0.1
C[C@@H]1CCN(C(=O)[C@H](CCCN=C(N)N)NS(=O)(=O)c2cccc3c2NC[C@H](C)C3)[C@@H](C(=O)O)C1 | -0.5
Nc1cc(C(F)(F)F)ccc1S | -0.9
c1ccc(C(O[C@H]2CCCN(CCc3ccc4c(c3)OCO4)C2)c2ccccc2)cc1 | 1.5

SMILES | nuclear beta-catenin stimulation [%]
CCN(CC)CCOc1ccccc1C(=O)CCc1ccccc1 | -1.7
CCOCCOC(=O)/C=C/c1ccc(OC)cc1 | 1
CC1(C)S[C@@H]2[C@H](NC(=O)Cc3ccccc3)C(=O)N2[C@H]1C(=O)O (tested in a mixture with another compound) | -0.3
Cc1cnc(NS(=O)(=O)c2ccc(N)cc2)nc1 | -0.7
CC(C)[C@H](N)C(=O)O | 1.3
CCOC(=O)c1c(N)sc2c1CCN(Cc1ccccc1)C2 | 0.3
CC1(C)CO[C@@H](CC(=O)O)CN1 | 0.1
O=Cc1ccccc1C=O | 0.2
COc1cc2c(cc1OC)C(C(C(=O)N(CCc1ccc(OC)c(OC)c1OC)CCc1ccc(OC)c(OC)c1OC)c1ccccc1)=NCC2 (stereo not drawn) | 8.3
CC(=O)N1CCN(c2ccc(O)cc2)CC1 | -1.5
C[C@H]1O[C@@H](O[C@H]2CC[C@@]3(C)[C@H](CC[C@@H]4[C@@H]3C[C@@H](O)[C@]3(C)[C@@H](C5=CC(=O)OC5)CC[C@]43O)C2)C[C@H](O)[C@@H]1O[C@H]1C[C@H](O)[C@H](O[C@H]2C[C@H](O)[C@H](O[C@@H]3O[C@H](CO)[C@@H](O)[C@H](O)[C@H]3O)[C@@H](C)O2)[C@@H](C)O1 | -0.7
Cc1ncc(C[n+]2csc(CCOP(=O)(O)O)c2C)c(N)n1 | -0.6
CC(C)(Cc1c[nH]c2ccccc12)NCC(O)COc1ccccc1C#N (stereo not drawn) | 0
CCC(C(=O)NC(=O)NC(C)=O)c1ccccc1 (stereo not drawn) | 0.2
CCCCCOc1ccc(C2SC(=O)NC2=O)cc1OCC (stereo not drawn) | 11.7
Cc1cc(N)c2cc(NC(=O)Nc3ccc4nc(C)cc(N)c4c3)ccc2n1 | -2.2
CC(C)NCCCC1(C(N)=O)c2ccccc2-c2ccccc21 | 0.2
CC(=O)c1ccc(OCC(=O)N2CCCCC2)cc1 | -0.3
C[C@H](CCC(=O)O)[C@H]1CC[C@H]2[C@H]3[C@@H](CC[C@]12C)[C@@]1(C)CC[C@@H](O)C[C@H]1C[C@@H]3O | 0.2
